Assay results published in PubChem BioAssay AID1159580 (chemical genetic matrix, 2015).
About 2,000 (36%) of roughly 5,500 compounds were called active. Another 18% or so got no clear call; they are omitted. Cut-off read from the data, not from the text of the source: active = normalized growth mostly below about 0.91 (no sharp cut-off); inconclusive = no clear call, values can overlap the other calls; inactive = mostly above about 0.92. This is one part of the list.

Assay: chemical genetic growth profiling, strain panel (AID 1159580);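 note: tested at 20 µM; growth read once vehicle control cultures reached saturation at 30 °C; 1 = growth at the plate median or of vehicle wells; lower values mean less growth of the strain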
Conditions: growth OD

Measured: normalized growth

COc1ccccc1NC(=S)NCCC(=O)O
inactive: S. cerevisiae deletion strains, locus YAL013W, strain DEP1, hits give low values 1.01 | S. cerevisiae deletion strains, locus YBR229C, strain ROT2, hits give low values 1 | S. cerevisiae deletion strains, locus YCL061C, strain MRC1, hits give low values 1 | S. cerevisiae deletion strains, locus YDL101C, strain DUN1, hits give low values 0.985 | S. cerevisiae deletion strains, locus YDR150W, strain NUM1, hits give low values 0.955 | S. cerevisiae deletion strains, locus YEL061C, strain CIN8, hits give low values 0.991 | S. cerevisiae deletion strains, locus YGR078C, strain PAC10, hits give low values 0.995 | S. cerevisiae deletion strains, locus YHR030C, strain SLT2, hits give low values 1.03 | S. cerevisiae deletion strains, locus YHR087W, strain rtc3, hits give low values 0.986 | S. cerevisiae deletion strains, locus YJL187C, strain SWE1, hits give low values 1.01 | S. cerevisiae deletion strains, locus YJR075W, strain HOC1, hits give low values 1.03 | S. cerevisiae deletion strains, locus YLR039C, strain RIC1, hits give low values 1.03 | S. cerevisiae deletion strains, locus YLR058C, strain SHM2 (second series), hits give low values 1.01 | S. cerevisiae deletion strains, locus YLR085C, strain ARP6, hits give low values 1.03 | S. cerevisiae deletion strains, locus YLR262C, strain YPT6, hits give low values 1.02 | S. cerevisiae deletion strains, locus YML094W, strain GIM5, hits give low values 0.963 | S. cerevisiae deletion strains, locus YMR219W, strain ESC1, hits give low values 1.01 | S. cerevisiae deletion strains, locus YMR263W, strain SAP30, hits give low values 0.989 | S. cerevisiae deletion strains, locus YNL153C, strain GIM3, hits give low values 0.996 | S. cerevisiae deletion strains, locus YNL298W, strain CLA4 (second series), hits give low values 1.02 | S. cerevisiae deletion strains, locus YNL322C, strain KRE1, hits give low values 0.999 | S. cerevisiae deletion strains, locus YNR030W, strain Alg12, hits give low values 1.01 | S. cerevisiae deletion strains, locus YPL055C, strain LGE1, hits give low values 0.919 | S. cerevisiae deletion strains, locus YPL241C, strain CIN2, hits give low values 1.07 | S. cerevisiae deletion strains, locus YPR135W, strain CTF4, hits give low values 0.984 | S. cerevisiae strains, strain wild type, hits give low values 1.01
